# Bioassay records deposited in PubChem BioAssay by National Center for Advancing Translational Sciences (NCATS).
# Tau FP inhib – tau fibrillization inhibition (FP). P10636. Potency, µM (series often up to 57.7 µM), for the others: at the top dose activity, negative = inhibition, most hits filed as inhibitors. actives 0.39% (n = 280,000). K18 P301L tau heparin fibrillization, Alexa594 FP, 6 h; also: potency is read from the fitted curve at half-maximal effect; nearly all actives have a fitted effect of over 55% in size
#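 FP of Alexa 594-tau after heparin (20 uM) induction. Substrate: human K18 P301L, 15 uM unlabeled, 0.24 uM labeled. Buffer 100 mM sodium acetate pH 7. 6 hr, 37 C.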
# USP1 inh – USP1/UAF1 (human) deubiquitinase inhibition; Potency, µM (doses to about 57.1 µM), without a hit: at the top dose activity change, negative = inhibition, hits mostly inhibitors; AID 743255; recombinant USP1/UAF1, Ub-Rhodamine cleavage fluorescence; actives 0.23% (n = 390,000); O94782; also: potency is read from the fitted curve at half-maximal effect; nearly all actives have a fitted effect of over 60% in size
# Target sequence (O94782 whole entry, looked up): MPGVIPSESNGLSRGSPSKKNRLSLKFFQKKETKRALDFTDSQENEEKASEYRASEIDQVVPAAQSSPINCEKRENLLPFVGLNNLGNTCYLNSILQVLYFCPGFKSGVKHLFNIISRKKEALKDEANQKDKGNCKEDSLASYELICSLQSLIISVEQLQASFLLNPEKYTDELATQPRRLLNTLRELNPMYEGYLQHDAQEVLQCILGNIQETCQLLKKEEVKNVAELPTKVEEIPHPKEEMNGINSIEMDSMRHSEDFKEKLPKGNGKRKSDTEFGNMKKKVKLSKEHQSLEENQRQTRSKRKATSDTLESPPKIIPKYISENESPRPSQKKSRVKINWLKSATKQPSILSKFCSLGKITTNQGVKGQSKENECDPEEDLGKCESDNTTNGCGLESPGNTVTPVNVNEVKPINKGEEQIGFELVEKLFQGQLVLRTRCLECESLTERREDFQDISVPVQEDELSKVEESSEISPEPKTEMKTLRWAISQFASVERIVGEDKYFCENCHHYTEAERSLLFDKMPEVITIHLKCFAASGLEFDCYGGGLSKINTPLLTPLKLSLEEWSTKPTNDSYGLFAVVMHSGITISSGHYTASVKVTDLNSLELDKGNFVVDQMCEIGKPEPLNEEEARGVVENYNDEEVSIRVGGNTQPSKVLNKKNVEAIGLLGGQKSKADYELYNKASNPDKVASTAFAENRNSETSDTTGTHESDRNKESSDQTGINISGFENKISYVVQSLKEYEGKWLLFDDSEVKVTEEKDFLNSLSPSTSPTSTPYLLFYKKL
#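 1 nM enzyme complex + cpd, 15 min RT; start with Ub-Rho 150nM final; kinetic fluorescence ex 480/em 540, 6 reads q60 s. Buffer 50mM HEPES pH 7.8, 0.5mM EDTA, 0.1 mg/ml BSA, 1mM TCEP, 0.01% Tween-20.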
# Tau fluor counter – counter-screen for tau fibril formation inhibitors | tau K18 P301L Alexa594 fluorescence, heparin fibrillization | Potency, µM (highest dose often 57.7 µM), for the others: at the top dose activity change, negative = decrease | actives 0.93% (n = 280,000) | AID 1463; also: potency is read from the fitted curve at half-maximal effect; nearly all actives have a fitted effect of over 55% in size
#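 Human K18 P301L tau (15 uM unlabeled plus 0.24 uM Alexa 594-labeled, final) in 100 mM sodium acetate pH 7 was mixed with compound and 20 uM heparin and incubated 6 hr at 37 C.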
# FBPA coupling cs – inhibits coupling enzyme system, counter-screen for aldolase hits; coupling enzyme system counterscreen, AmpLite Red fluorescence; activity change, negative = inhibition, % at 58.2 µM, hits read low; actives 0.67% (n = 290,000); AID 2472; in the data active = activity change below about -30%
#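 Final compound at 57.5 uM, incubated 10 min at RT with coupling enzyme reagent (glyceraldehyde-3-phosphate), then 20 min with substrate and AmpLite Red detection. Fluorescence read at 525/598 nm; tests interference with the coupling assay, not aldolase inhibition.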
# Tau ThT inhib – blocks human tau fibril formation measured by thioflavin T | P10636 | actives 2.1% (n = 270,000) | Potency, µM (highest dose often 57.4 µM), inactives show at the highest dose activity, negative = inhibition, most hits filed as inhibitors | recombinant tau K18 P301L (four-repeat tau fragment), heparin-induced fibrillization, ThT fluorescence; also: potency is read from the fitted curve at half-maximal effect; nearly all actives have a fitted effect of over 55% in size
#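 Heparin-induced (20 uM) aggregation of recombinant human K18 P301L tau, 15 uM unlabeled with 0.24 uM labeled, pH 7 acetate buffer, 6 hr at 37 C with compound. Fibrils quantified by 30 uM ThT fluorescence after 1 hr ambient incubation.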
# An asterisk follows results filed as active; ? = inconclusive; · = no result shown; ! = a repeat was not active; [ ] = dose if it differs, or a comment. Most compounds without a hit are left out; they make up all but 2.3% or so of the library. Unless noted, calls follow the shape of the dose curve; as a rule, active = well fitted curve in the direction sought with a large enough effect; inconclusive = small, poorly fitted or top-dose-only effect, or another doubt; inactive = no such curve, though single readings can be large; an effect the other way counts as inactive or inconclusive. % is scaled to controls: 0 for no effect and ±100 for the full control effect.
SMILES,Tau FP inhib,USP1 inh,Tau fluor counter,FBPA coupling cs,Tau ThT inhib
O=C(CSc1n[nH]c(-c2ccncc2)n1)Nc1ccccc1Cl,·,-14%,·,·,·
N#C/C(=C/c1cccs1)c1nc2ccccc2[nH]1,-5%,4%,-4%,-5,-14%
COC(=O)CCCC1=CC2=CC(=O)C(C)(OC(=O)c3cccs3)C(=O)C2=CO1 (centres undefined),7%,·,-14%,1,-23%
O=[N+]([O-])c1ccc(N2CCOCC2)nc1,3%,-10%,4%,3,-14%
COC(=O)C1=C(C)OC(N)=C(C#N)C1c1cc(OC)c(OCC(N)=O)cc1Cl (centres undefined),-8%,-13%,-8%,-30*,?
COC(=O)CCC(=O)OC1(C)C(=O)C2=CN(CCCCO)C(c3ccc(OC)cc3)=CC2=C(Br)C1=O (centres undefined),6%[11.6 µM],·,6%[11.6 µM],-47*!,15%[11.5 µM]
CCC(C(=O)OCC(=O)Nc1cc(Cl)cc(Cl)c1)c1ccccc1 (centres undefined),32µM*,-15%,?,2,-6%
BrC(=C\c1ccccc1)/C=N/N1CCN(c2ccccc2)CC1,?,-4%,?,-12,20µM*
O=C1c2ccccc2-c2onc3ccc(NCc4ccco4)c1c23,25µM*,43%,4.5µM*[quencher],-43*,3.2µM*
COc1ccccc1NC(=O)N(Cc1nnc2n1CCCCC2)c1ccc(F)cc1,6%,-23%,11%,·,8%
Cc1ccc(OCC(=O)NNc2c3ccccc3nc3ccccc23)cc1,8%,-6%,14µM*[quencher],0,13µM*
CC(=O)N(C)c1ccc(NC(=S)Nc2ccccc2)cc1,5%,-6%,5%,0,2%
Cc1ccc(NS(=O)(=O)c2ccc3[nH]c4c(c3c2)CCCCCC4)cc1,?,-24%,11µM*[quencher],·,-12%
O=C(Cn1c(=O)c2cccn2c2ccccc21)NCCc1ccccc1,14µM*,-2%,?,·,18%
O=C(Cc1nc2ccccc2[nH]1)c1ccc(Cl)cc1,·,-14%,·,-6,·
COc1ccccc1NC(=O)c1ccc2[nH]c(C)cc(=O)c2c1,5%,0%,0%,·,-3%
Cc1oc(C)c2c(=O)ccc3c(c12)OC(N)=C(C#N)C3c1ccccc1Cl (centres undefined),?,-26%,?,-27,20µM*
CCN(CC)C(=O)Cn1c(=O)n(-c2ccc(Cl)cc2)c(=O)c2c3c(sc21)CCC3,-2%,-12%,-2%,·,-1%
O=C1/C(=C\c2ccc(O)cc2)SC(=S)N1/N=C/c1ccc(O)cc1,1%,3%,?,4,5µM*
CCOc1ccc(-c2cn3c(n2)sc2cc(C(=O)NCCc4ccc(OC)c(OC)c4)ccc23)cc1,7%,-1%,-19%,·,?
CC(C)Oc1ccc(C2C(C#N)=C(N)Oc3c2oc(CO)cc3=O)cc1 (centres undefined),2%,-19%,-4%,-3,-4%
CCOC(=O)C1(C)/C(=N/Nc2ccccc2OC)C(=O)C(=O)N1c1ccccc1 (centres undefined),-11%,-16%,-15%,-7,16µM*
Cc1cccc(OCC(=O)NNc2c3ccccc3nc3ccccc23)c1,8%,-18%,14µM*[quencher],1,?
Cc1[nH]n(-c2ccccc2)c(=O)c1N=Nc1ccc2c(c1)OCCO2,-18%,-14%,?,-4,3.5µM*
CC1(C)CSC(=NCCc2ccccc2)N1,·,-12%,·,3,·
c1ccc(OCc2nc3ccccc3s2)cc1,1%,-3%,-6%,0,-15%
COc1c(OC(C)=O)ccc(/C=C/c2ccc3cccc(OC)c3n2)c1[N+](=O)[O-],-1%,-11%,?,-1,8.9µM*
O=C(Cn1cc(SCc2ccccc2F)c2ccccc21)N1CCCCC1,-2%,-21%,-12%,·,-10%
CCOc1ccc2noc3c2c1C(=O)c1ccccc1-3,?,-18%,?,-45*,?
Cc1nnc(N/N=C/c2cc(C)n(-c3ccc(F)cc3)c2C)n1N,?,?,-24%,-42*,?
